Displacement data for 100 compounds are collected here from PubChem BioAssay AID748 (Sanford-Burnham Center for Chemical Genomics, 2007).

Hit rate of the full screen: of about 96,000 compounds, about 100 (0.1%) were called active.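 The calls were made as follows: active = displacement above 50% at 20 µM plus a fluorescence interference ratio under 1.5; inactive = the rest.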 Only a selection was taken, and actives are over-represented in it overall. Results with a measured potency or affinity are listed apart.

In this assay the target is Bcl-2-like protein 10 (Homo sapiens) (UniProt Q9HD36). The assay can be described thus: displacers of TR3 peptide from Bcl-B, primary screen, selectivity assay for Bfl-1 inhibitor project, biochemical, fluorescence polarization, FITC-TR3 peptide (AID 748).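 Also: plate controls were wells without compound for no effect and wells lacking Bcl-B protein for full effect.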 The following applies: FP displacement of FITC-TR3 peptide from Bcl-B; at 20 µM; stronger effect = higher value. Background: Fluorescence polarisation rises when a labelled molecule tumbles more slowly, as on binding a larger partner.
Regarding `CCOC(=O)C(C(=O)OCC)c1cc(Br)c2noc3c2c1C(=O)c1ccccc1-3`, the displacement was -31.4% (inactive). Turning to `C=CCN1C(=O)CS/C1=N/c1nccs1`, the displacement is 1.8% (inactive). Under `CCOC(=O)Cn1c(=O)oc2cc(S(=O)(=O)N3CCC(N4CCCCC4)CC3)ccc21` stands 10% (inactive); under `CCCCNC(=O)C1C2C=CC3(CN(Cc4ccc(C)cc4)C(=O)C13)O2` (stereo not given), 2.1% (inactive).

For `Cc1ccc(S(=O)(=O)Cc2ccc(C(=O)N3CCCC3)o2)cc1`, the displacement was -6.7% (inactive). For the compound `c1ccc2c(c1)nnn2Cc1nnc2sc(-c3ccncc3)nn12`, the displacement was -19.6% (inactive). Under `Clc1ccc(CN2CCCCCCC2)cc1Cl` stands -0.5% (inactive); under `COC(=O)CCc1c(C)[nH]c(C(=O)OCc2ccccc2)c1C`, -0.4% (inactive).

Turning to `Cc1ccc2c(c1C)NC(C)CC2C` (stereo not given), the displacement is -4.5% (inactive). For `CCn1c(SCC(=O)c2ccc(O)c(O)c2)nnc1-c1ccccc1`, the displacement is 15.8% (inactive).

Take `COc1cccc(NC(=O)c2cnsn2)c1`: the displacement was 6.3% (inactive). Regarding `ON=Cc1cccn1-c1ccccc1`, the displacement was 3.4% (inactive). `CCOc1ccc(C(=O)Nc2ccc(N3CCCC3)cc2)cc1`: the displacement is 35.5% (inactive). Under `CN(C)S(=O)(=O)N(CC(=O)NCc1ccccc1)c1ccccc1` stands 7.3% (inactive); under `COc1ccc(NC(=O)C2CCN(C(=O)c3ccc(OC)cc3)CC2)cc1`, 3.5% (inactive). For the compound `CCn1c(SCC(N)=O)nc2sc3c(c2c1=O)CCCC3`, the displacement is 1.5% (inactive).

Regarding `O=C1C(C2=NC(C(=O)O)C3C(=O)N(c4ccccc4)C(=O)C23)=C(O)c2ccccc21` (stereo not given), the displacement is -7% (inactive).

`CC(C)CN(C(=O)COC(=O)c1cc2ccccc2oc1=O)C1CCS(=O)(=O)C1` (stereo not given): the displacement was -8.2% (inactive). `O=c1c2cc(N3CCOCC3)ccc2[nH]c(=S)n1CCCN1CCCC1`: the displacement is 13.1% (inactive).

As for `COc1ccc(-c2noc(CSc3nnc(Cc4ccccc4)n3-c3cccc(C)c3)n2)cc1OC`, the displacement is -7.5% (inactive). Regarding `O=C1CN(C(=O)c2cnccn2)c2ccccc2N1`, the displacement was 7% (inactive).

For the compound `O=S1(=O)CCC(NS(=O)(=O)c2cccc3cccnc23)C1` (stereo not given), the displacement was -3.6% (inactive). The result for `Cc1ccc(S(=O)(=O)NC2=C(N3CCN(Cc4ccccc4)CC3)C(=O)c3ccccc3C2=O)cc1` reads 12.6% (inactive).

As for `CCn1c(SC)nc2c(c1=O)SC(C)C2` (stereo not given), the displacement is -13.3% (inactive). The result for `Cc1ccc(C)n1-c1ccc(C(=O)O)cc1` reads 42.6% (inactive). `CCOc1ccc(C(c2c(C)[nH][nH]c2=O)c2c(C)[nH][nH]c2=O)cc1OC`: the displacement is 8.5% (inactive). In the case of `Cc1cc(C(F)F)n2ncc(C(=O)N3CCC(C(N)=O)CC3)c2n1`, the displacement was 10.5% (inactive). The result for `COc1ccc(CNCC(O)(c2ccccc2)c2ccc(Cl)cc2)cc1` (stereo not given) reads -0.9% (inactive); that for `Cc1ccc(S(=O)(=O)NNC(=O)C2Cc3c(ccc4ccccc34)O2)cc1` (stereo not given), -1.6% (inactive).

Turning to `O=C(CN1CCCCC1)Nc1cccc(-n2cnnn2)c1`, the displacement was 5.6% (inactive). As to `COc1ccc(Nc2nc(N3CCCCC3)c3ccccc3n2)cc1`, the displacement was 6.9% (inactive). Consider `COc1ccccc1N1CCN(C(=O)c2ccc(Br)s2)CC1`, for which the displacement was -4.4% (inactive).

Regarding `CCc1cn(S(=O)(=O)c2ccccc2OC)nc1N`, the displacement is -3.2% (inactive). With `CCOC(=O)CCc1c(C)nc2cc(-c3ccccc3OC)[nH]n2c1=O`, the displacement was 4% (inactive). The result for `CCn1c(SCc2ccc(C#N)cc2)nnc1-c1cccc(Cl)c1` reads -1.6% (inactive). Regarding `COc1ccc(CC(=O)OCC(=O)Nc2ncc(Cl)cc2Cl)cc1`, the displacement is 41.3% (inactive). For `CCC1=NNc2cccc3c(OC)ccc1c23`, the displacement was 83.6% (active). `COCC(C)n1c(C)cc(C(=O)COC(=O)c2nc3nc(C)cc(C)n3n2)c1C` (stereo not given): the displacement was 9.9% (inactive). On to `COC(=O)c1cccc(NC(=O)CSc2nnc(C)n2Cc2ccccc2)c1`, for which the displacement is -10.5% (inactive). Regarding `Cc1c(C(=O)Nc2cccc3cccnc23)oc2ccccc12`, the displacement was 10.7% (inactive).

For `O=C(CSCc1ccc(Cl)cc1)c1ccco1`, the displacement was 16.6% (inactive). In the case of `Cc1nnc(SCC(=O)Nc2cccc(C(F)(F)F)c2)n1Cc1ccco1`, the displacement was 4.7% (inactive).

`CS(=O)(=O)N(CCc1ccccc1)CC(=O)N1CCCCC1`: the displacement was 0.5% (inactive).

Regarding `CC1(C)C(=O)Nc2ccccc2N1C(=O)COC(=O)C1CCCCC1`, the displacement is -3.4% (inactive). As to `CCNC(=O)CN1c2cccc3cccc(c23)S1(=O)=O`, the displacement is -6.3% (inactive). As to `CCN(CC)c1ccc(C(=O)OCc2cc(=O)oc3cc(O)ccc23)cc1`, the displacement is 0% (inactive). The result for `CCCC(=O)N1CCN(c2ccc(NC(=O)c3ccc(OCC)c([N+](=O)[O-])c3)cc2)CC1` reads -1.6% (inactive); that for `O=C(O)c1cccc(N2CCCC2)c1`, -2.4% (inactive); that for `Cc1cccc(C(=O)NNC2=C(C(=O)C(F)(F)F)CCC2)c1O`, 10.3% (inactive). `CC(C)CC(=O)Nc1cccc(-c2nc3ccccc3o2)c1`: the displacement is 5.6% (inactive). Under `Cc1ccc(NS(=O)(=O)c2ccc(C(=O)N3CCN(c4ccccn4)CC3)cc2)cc1` stands 3.6% (inactive); under `Cn1nnnc1SCCNCc1ccccc1F`, 1.2% (inactive). In the case of `O=C(O)CCCNc1cc(N2CCC3(CC2)OCCO3)c2noc3c2c1C(=O)c1ccccc1-3`, the displacement was 33.8% (inactive). Regarding `O=C(Oc1ccc(-c2cn3c(n2)SCC3)cc1)c1ccccc1`, the displacement is -5.6% (inactive). Regarding `CC(=O)Nc1ccc(S(=O)(=O)NC2=C(N3CCN(c4ccc(F)cc4)CC3)C(=O)c3ccccc3C2=O)cc1`, the displacement is 30.5% (inactive).

For `C/C(N)=C(/C#N)C(=O)COC(=O)CSc1ccc2ccccc2c1`, the displacement was -15.4% (inactive). Regarding `CCOc1ccccc1N1CCN(C(=O)c2cc3c(s2)CCC3)CC1`, the displacement is 0.5% (inactive). Take `CCSc1nc(O)c(Cc2ccccc2)c(=O)[nH]1`: the displacement was 10.2% (inactive). With `O=C(CCc1ccccc1)OCCN1CCOCC1`, the displacement was 5.9% (inactive).

`CCCn1c(CN2CCN(C(=O)c3ccco3)CC2)nc2c1c(=O)n(C)c(=O)n2C`: the displacement was -3.6% (inactive). Regarding `COc1ccc(NC(=O)C2CCCN(c3c4c(nc5ncnn35)CCC4)C2)cc1` (stereo not given), the displacement is -4.1% (inactive). Take `O=C(COC(=O)C12CC3CC(CC(C3)C1)C2)Nc1ncc(Cl)cc1Cl`: the displacement is 31.8% (inactive). As for `c1coc(-c2nc3ccccc3nc2-c2ccco2)c1`, the displacement is 22% (inactive).

Take `CCOC(=O)c1ccc(NC(=O)C(C)N2C(=O)c3ccccc3C2=O)cc1` (stereo not given): the displacement was 14.6% (inactive). Under `O=C(O)C(Cc1ccccc1)n1cccc1` (stereo not given) stands 3.2% (inactive); under `Cc1ccc(-c2csc(N3N=C(c4ccccc4)/C(=C\c4ccc(N(C)C)cc4)C3=O)n2)cc1`, -1.8% (inactive). Under `CC(C)(C)C1CCC2(CC1)Nc1cccc3cccc(c13)N2` stands -38% (inactive); under `O=C(COC(=O)c1ccco1)NCc1ccco1`, 3.5% (inactive). On to `O=C1CCC2(C(=O)O)Sc3ccccc3N12` (stereo not given), for which the displacement is -5.3% (inactive). For `Cc1cc(C)nc(Nc2ccc(N3CCOCC3)cc2)n1`, the displacement was 37.9% (inactive). As for `CCN(CC)S(=O)(=O)c1cc(C(=O)O)c(Cl)cc1Cl`, the displacement was -5.8% (inactive).

Take `Cc1ccc(-c2nc3s/c(=C\c4ccco4)c(=O)n3n2)cc1`: the displacement was -14.4% (inactive). With `COc1ccc(C(=O)c2coc3ccc(O)c(CN4CCCCC4)c23)cc1`, the displacement was -2.5% (inactive). Regarding `COc1cc(CCC(=O)OCC(=O)Nc2ncc(Cl)cc2Cl)cc(OC)c1OC`, the displacement was 32.6% (inactive). For `Cc1cc(S(=O)(=O)Nc2ccccc2C(=O)O)ccc1Cl`, the displacement is -4.3% (inactive).

In the case of `CCCn1c(CCC(=O)O)ccc1-c1cccs1`, the displacement is 2.8% (inactive). Turning to `CC(C)(C)C(=O)Nc1nc(C2CCCN2S(=O)(=O)c2ccc(Cl)cc2)cs1` (stereo not given), the displacement was -7.5% (inactive). The result for `Cc1cccc(NC(=O)CSc2nnc(-c3ccco3)c(-c3ccco3)n2)c1C` reads 37.3% (inactive); that for `CCCn1c(=O)c2ccccc2n2c(SCC(=O)c3ccc(F)cc3)nnc12`, -0.8% (inactive); that for `Cc1nc(NC(=O)COC(=O)C(NC(=O)c2ccco2)C(C)C)c(Cl)cc1Cl` (stereo not given), 24.3% (inactive).

With `Cc1ccc(S(=O)(=O)N2CCCCC2)cc1C(=O)Nc1ccc2cn[nH]c2c1`, the displacement is 5.9% (inactive). As for `CCC(=O)Nc1ccc2nc(SCC(=O)N3CCCC3)sc2c1`, the displacement is 5.1% (inactive). Turning to `CCn1c(SCC(=O)Nc2ccc(S(N)(=O)=O)cc2)nnc1-c1ccccc1OC`, the displacement is -8.3% (inactive).

Consider `CCCCOC(=O)Cn1c(=O)n(CC(=O)OCCCC)c2ccccc21`, for which the displacement was 3.3% (inactive).

With `COC(=O)c1ccc(Oc2c(C(F)(F)F)oc3c(CN4CCN(C)CC4)c(O)ccc3c2=O)cc1`, the displacement was 4.9% (inactive). The result for `O=C(C1CCCN(Cc2ccncc2)C1)N1CCc2ccccc2C1` (stereo not given) reads -14.9% (inactive); that for `Cc1ccc2cccc(SCC(=O)N3CCOCC3)c2n1`, 1.9% (inactive); that for `Cc1ccc(S(=O)(=O)NCC(=O)OC(C)C(=O)Nc2ncc(Cl)cc2Cl)cc1` (stereo not given), -1.5% (inactive).

Regarding `Cc1cc(C)n(-c2ccc(C(=O)Nc3ccc4c(c3)OCO4)cc2)n1`, the displacement is -4.8% (inactive). For `COc1ccc(/C=N/NC(=O)COc2ccccc2-c2ccccc2)cc1`, the displacement was -6.4% (inactive). Turning to `CCOC(=O)C(Cc1ccccc1)NC(=O)Cn1nnc(-c2ccc(SC)cc2)n1` (stereo not given), the displacement is -16.2% (inactive). Under `Cc1ccc(NC(=O)CN2CC(C)SC2=NC2CCCCC2)cc1` (stereo not given) stands -0.9% (inactive); under `CSc1nnc2n(Cc3ccccc3)c(=O)c3c4c(sc3n12)COC(C(C)C)C4` (stereo not given), 1.6% (inactive); under `COc1cccc2c1C(=O)CC2NC(=O)C(F)(F)F` (stereo not given), -17.1% (inactive). With `COc1ccc(C2Nc3ccccc3C(=O)N2c2ccc(C)cc2)cc1Cn1nc(C)c([N+](=O)[O-])c1C` (stereo not given), the displacement was 8.3% (inactive). For the compound `O=C(CN1C(=O)C2CCCCC2C1=O)Nc1nc(-c2ccccn2)cs1` (stereo not given), the displacement was -3.3% (inactive). Take `Cc1ccc(CSCCNC(=O)c2ccc(N(C)S(=O)(=O)c3ccccc3)cc2)cc1`: the displacement was 0% (inactive). With `O=C(CC1C(=O)OCN1C(=O)OCc1ccccc1)OCC(=O)c1ccccc1` (stereo not given), the displacement was -0.3% (inactive). Under `CC1(C)CC(NC(=O)c2coc(=O)c(Br)c2)CC(C)(C)N1` stands 6.4% (inactive); under `CCOC(=O)C1CCCN(C/C(O)=C(\C#N)c2nc(-c3ccc(Cl)cc3)cs2)C1` (stereo not given), 0% (inactive).
